Measurements from PubChem BioAssay (EPA / NIEHS).
Records with an inconclusive call do not appear. Calls of active or inactive are those of the source. Rule for the calls, unless noted: active = hit-call score of the fitted dose curve at least 0.9, where 1 is the maximum; inconclusive = response in the unintended direction; inactive = score below 0.9.

What was measured:
[1] = Tanguay_ZF_120hpf_MORT_legacy: (Legacy) Oregon State University Tanguay Lab 120 Hour Post-fertilization zebrafish Assay for Mortality (AID 2283633)
How it was run: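 5D WT zebrafish, chorion removed 4 hpf; 1 embryo/well from 6 hpf; static exposure to 120 hpf, 28C, dark, sealed. Final DMSO 0.64%. Readout: binary mortality, brightfield, 24 + 120 hpf; DMSO as negative control.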

[2] = Tanguay_ZF_120hpf_YSE_legacy: (Legacy) Oregon State University Tanguay Lab 120 Hour Post-fertilization zebrafish Assay for Yolk Sac Edema (AID 2283634)
How it was run: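 Dechorionate (pronase, 4 hpf) → place one 6 hpf embryo per well → static compound exposure, sealed and foil-covered, 28C, to 120 hpf → record yolk sac edema as present or absent. Final DMSO 0.64%.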

[3] = Tanguay_ZF_120hpf_AXIS_legacy: (Legacy) Oregon State University Tanguay Lab 120 Hour Post-fertilization zebrafish Assay for Body Axis Malformation (AID 2283635);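 note: potency for an increased fraction of larvae scored with body axis malformation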
How it was run: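 Chorion is removed with pronase at 4 hpf, then single 6 hpf embryos are dosed (final DMSO 0.64%) and held statically at 28C in sealed, foil-covered plates. At 120 hpf body axis malformation is recorded as present or absent.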

[4] = Tanguay_ZF_120hpf_EYE_legacy: (Legacy) Oregon State University Tanguay Lab 120 Hour Post-fertilization zebrafish Assay for Eye Malformation (AID 2283636)
How it was run: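 Binary brightfield scoring of eye defects at 120 hpf after static exposure from 6 hpf of single pronase-dechorionated wild-type embryos (28C, 0.64% DMSO). Non-mortality endpoints omitted where embryos died; fit vs DMSO.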

[5] = Tanguay_ZF_120hpf_SNOU_legacy: (Legacy) Oregon State University Tanguay Lab 120 Hour Post-fertilization zebrafish Assay for Snout Malformation (AID 2283637)
How it was run: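 Binary snout-malformation call at 120 hpf in wild-type 5D embryos, chorion removed by pronase, under static exposure from 6 hpf at 28C (0.64% DMSO). Embryos dying by 24 or 120 hpf excluded.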

[6] = Tanguay_ZF_120hpf_JAW_legacy: (Legacy) Oregon State University Tanguay Lab 120 Hour Post-fertilization zebrafish Assay for Jaw Malformation (AID 2283638)
How it was run: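 Steps: dechorionate 4 hpf embryos (pronase); plate 1/well at 6 hpf; add test chemical, 0.64% DMSO final; seal, cover, hold at 28C statically to 120 hpf; score jaw defect presence/absence microscopically. Dead embryos not scored.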

[7] = Tanguay_ZF_120hpf_OTIC_legacy: (Legacy) Oregon State University Tanguay Lab 120 Hour Post-fertilization zebrafish Assay for Otic Vesicle Malformation (AID 2283639)
How it was run: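 Statically exposed wild-type 5D zebrafish embryos, kept sealed and dark at 28C through 120 hours post fertilization, were examined by brightfield microscopy for otic vesicle defects. Responses were recorded as present or absent and analysed relative to DMSO.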

[8] = Tanguay_ZF_120hpf_PE_legacy: (Legacy) Oregon State University Tanguay Lab 120 Hour Post-fertilization zebrafish Assay for Pericardial Edema (AID 2283640)
How it was run: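 Embryos from wild-type 5D adults were staged, then dosed in 0.64% DMSO. They were kept sealed in the dark at 28C until 120 hpf. Pericardial edema was then recorded as present or absent.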

[9] = Tanguay_ZF_120hpf_BRAI_legacy: (Legacy) Oregon State University Tanguay Lab 120 Hour Post-fertilization zebrafish Assay for Brain Malformation (AID 2283641)
How it was run: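 Wild-type 5D larvae, static waterborne exposure to 120 hpf, 28C, 0.64% v/v DMSO. Brightfield scoring of brain defects, binary; dead embryos excluded. Positive ctrl 5uM trimethyltin chloride.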

[10] = Tanguay_ZF_120hpf_SOMI_legacy: (Legacy) Oregon State University Tanguay Lab 120 Hour Post-fertilization zebrafish Assay for Somite Malformation (AID 2283647)
How it was run: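 Read-out: presence or absence of somite malformation in 120 hpf larvae, gain-of-signal relative to DMSO baseline. Embryos lacked chorion (pronase, 4 hpf) and were exposed statically from 6 hpf at 28C; dead larvae not scored.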

[11] = Tanguay_ZF_120hpf_PFIN_legacy: (Legacy) Oregon State University Tanguay Lab 120 Hour Post-fertilization zebrafish Assay for Pectoral Fin Malformation (AID 2283648);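 note: each larva judged yes or no for fin defect by brightfield with dead larvae skipped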
How it was run: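 Pectoral fin malformation was recorded as a binary endpoint at 120 hpf in wild-type Tropical 5D larvae, which had been dechorionated and exposed statically from 6 hpf at 28C in 0.64% DMSO. Dead embryos were excluded.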

[12] = Tanguay_ZF_120hpf_CFIN_legacy: (Legacy) Oregon State University Tanguay Lab 120 Hour Post-fertilization zebrafish Assay for Caudal Fin Malformation (AID 2283649)
How it was run: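 Binary presence or absence of caudal fin malformation at 120 hpf, read by brightfield microscopy, with DMSO as baseline. Larvae came from 5D wild-type embryos exposed statically from 6 hpf at 28C after pronase dechorionation.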

[13] = Tanguay_ZF_120hpf_PIG_legacy: (Legacy) Oregon State University Tanguay Lab 120 Hour Post-fertilization zebrafish Assay for Pigmentation Malformation (AID 2283650)
How it was run: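 Pigment malformation recorded as a binary call at 120 hpf in zebrafish (Tropical 5D) exposed singly from 6 hpf after pronase dechorionation. Static, sealed, 28C exposure, 0.64% DMSO; mortality excludes scoring; positive-direction fit against DMSO.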

[14] = Tanguay_ZF_120hpf_SWIM_legacy: (Legacy) Oregon State University Tanguay Lab 120 Hour Post-fertilization zebrafish Assay for Swim Bladder Malformation (AID 2283654);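 note: swim bladder malformation in each larva scored yes or no under brightfield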
How it was run: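 Scoring is binary for swim bladder defects at 120 hpf, by brightfield inspection of zebrafish larvae. Embryos were exposed singly from 6 hpf after pronase dechorionation, at 28C with 0.64% DMSO; mortality excluded scoring.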

[15] = Tanguay_ZF_120hpf_TRUN_legacy: (Legacy) Oregon State University Tanguay Lab 120 Hour Post-fertilization zebrafish Assay for Truncated Body (AID 2283655)
How it was run: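 Truncated body is recorded as a binary endpoint at 120 hpf by brightfield imaging of wild-type 5D larvae. Exposure runs statically from 6 hpf at 28C with 0.64% DMSO; embryos dying earlier are not scored.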

[16] = Tanguay_ZF_120hpf_NC_legacy: (Legacy) Oregon State University Tanguay Lab 120 Hour Post-fertilization zebrafish Assay for Notochord and Tail Malformation (AID 2283656)
How it was run: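 Binary scoring of notochord distortion by brightfield microscopy; embryos dying were not scored. Wild-type Tropical 5D embryos, chorion removed, exposed singly and statically from 6 to 120 hpf, 28C, sealed, 0.64% DMSO.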

[17] = Tanguay_ZF_120hpf_TR_legacy: (Legacy) Oregon State University Tanguay Lab 120 Hour Post-fertilization zebrafish Assay for Touch Response (AID 2283667)
How it was run: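 Binary touch-response endpoint in larvae at 120 hpf after static waterborne exposure from embryo stage (28°C, 0.64% DMSO vehicle, 5 uM trimethyltin chloride as positive control); embryos dead at 24 or 120 hpf excluded; fitted as gain versus DMSO.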

[18] = STM_H9_OrnithineISnorm_perc: Stemina devTOX quickPredict H9 human embryonic stem cell (hESC)-based Assay for Ornithine (ORN) Metabolite Biomarker, Normalized (AID 2283712; active = hit-call score of the fitted dose curve at least 0.9, where 1 is the maximum; inactive = score below 0.9;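 note: ornithine released into spent medium during last day measured by mass spectrometry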)
How it was run: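 Ornithine secreted by H9 hESCs after 72h compound treatment (daily media/compound renewal) was quantified in final-day media by UPLC-HRMS. Values are isotope-standard-normalized, expressed relative to 0.1% DMSO, fitted in positive direction.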

Q: With `CS(=O)(=O)OCCCCOS(C)(=O)=O` as the compound, how does the outcome [1] read?
A: inactive

Q: What about the outcome [2] of the same compound?
A: inactive

Q: What about the AC50 [3] of the same compound?
A: 38.7 µM (active)

Q: What about the outcome [4] of the same compound?
A: inactive

Q: What about the outcome [5] of the same compound?
A: inactive

Q: What about the outcome [6] of the same compound?
A: inactive

Q: What about the outcome [7] of the same compound?
A: inactive

Q: And the outcome [8]?
A: inactive

Q: What about the outcome [9] of the same compound?
A: inactive

Q: And the outcome [10]?
A: inactive

Q: And the outcome [11]?
A: inactive

Q: And the outcome [12]?
A: inactive

Q: And the outcome [13]?
A: inactive

Q: What about the outcome [14] of the same compound?
A: inactive

Q: What about the outcome [15] of the same compound?
A: inactive

Q: And the AC50 [16]?
A: 47.1 µM (active)

Q: What about the outcome [17] of the same compound?
A: inactive

Q: And the AC50 [18]?
A: 36.3 µM (active)
